Laboratory results published in PubChem BioAssay (NCI).
Compounds without any hit were thinned out: in the full panel of roughly 79,000, 15% have a hit. Rule as the data show it: active = growth inhibition above about 70%; inactive = the rest.

What was measured:
[1] = NCI Yeast Anticancer Drug Screen. Data for the rad50 strain (AID 155);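 also: 0% = growth of vehicle-only cultures of the same strain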; details: S. cerevisiae rad50 strain growth inhibition, active compounds read high; at 50.0 µM unless noted
In short: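 Compounds were tested on a yeast strain with an engineered DNA damage repair alteration; the reported value is growth inhibition normalised to vehicle treatment.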

[2] = NCI Yeast Anticancer Drug Screen. Data for the mec2-1 strain (AID 157); details: S. cerevisiae mec2-1 strain, active compounds read high; at 50.0 µM unless noted
In short: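 Using mec2-1 yeast: add compound, measure growth, express inhibition versus vehicle-treated cultures.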

[3] = NCI Yeast Anticancer Drug Screen. Data for the sgs1 mgt1 strain (AID 161);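 also: 0% = growth of cultures given vehicle only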; details: S. cerevisiae sgs1 mgt1 strain, active compounds read high; at 50.0 µM unless noted
In short: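 Percent growth inhibition was derived by comparing compound-exposed mutant yeast with vehicle-exposed cultures. The strain carries alterations in DNA damage repair.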

[4] = NCI Yeast Anticancer Drug Screen. Data for the cln2 rad14 strain (AID 165);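 also: 0% = growth equal to vehicle treated cultures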; details: S. cerevisiae cln2 rad14 strain, active compounds read high; at 50.0 µM unless noted
In short: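 Yeast strain cln2 rad14, bearing defects in cell cycle control and DNA repair, serves as the test system; values reflect growth inhibition compared with vehicle.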

[5] = NCI Yeast Anticancer Drug Screen. Data for the bub3 strain (AID 167); details: S. cerevisiae bub3 mutant strain, active compounds read high; at 50.0 µM unless noted
In short: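 Growth of a checkpoint-deficient yeast mutant is measured after compound exposure. Values represent inhibition relative to vehicle.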

[6] = NCI Yeast Anticancer Drug Screen. Data for the mlh1 rad18 strain (AID 175); details: S. cerevisiae mlh1 rad18 strain growth inhibition, active compounds read high; at 50.0 µM unless noted
In short: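 Steps: expose repair-defective yeast to compound; measure growth; express inhibition against vehicle-treated controls.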

Measured: growth inhibition

CN(C)CC=C(c1ccccc1)c1ccccc1
inactive: [1] -11.9% | [2] -16.4% | [3] -3.3% | [4] -4.05% | [5] -8.85% | [6] 6.6%

CCSC(=Nc1nc2ccc([N+](=O)[O-])cc2s1)SCC
inactive: [1] 43.5% | [2] 31.4% | [3] 33.5% | [4] 14.1% | [5] 25.5% | [6] 12.2%

c1ccc(CN2CCOC2)cc1
inactive: [1] 15.6% | [2] 5.85% | [3] -13.1% | [4] 11% | [5] -2.2% | [6] -35.6%

COP(=O)(OC)/C(=C/c1cn(C(C)=O)c2ccccc12)NC(C)=O
inactive: [1] -21% | [2] -49.9% | [3] -13.1% | [4] 13.1% | [5] 15.4% | [6] -8.25%

CNc1ccccc1C(=O)NCCCN
inactive: [1] -10.3% | [2] -25.6% | [3] 5% | [4] 2.75% | [5] 18.8% | [6] 0.45%

CNNC(=O)C(O)C(C)(C)CO (stereo unspecified)
inactive: [1] -4.45% | [2] 8.5% | [3] -4.3% | [4] 20.1% | [5] 6.5% | [6] 9.8%

O=C1COC(c2ccccc2O)=NN1Cc1ccccc1
inactive: [1] -14.6% | [2] -0.3% | [3] -5.3% | [4] -4.75% | [5] -8.6% | [6] -1.1%

CC(=O)CCn1[nH]c(=O)c2ccccc2c1=O
inactive: [1] -2.05% | [2] 7.35% | [3] 1.6% | [4] 7.9% | [5] -3.15% | [6] 10.9%

Cc1ccc(C=NC23CC4CC(CC(C4)C2)C3)cc1
inactive: [1] -3.3% | [2] -28.6% | [3] -24.2% | [4] -24.9% | [5] -35.9% | [6] -20.4%

CNc1c(F)c(C#N)c(F)c(F)c1C#N
inactive: [1] 9.35% | [2] -6.95% | [3] -16.6% | [4] -8.95% | [5] 0.55% | [6] 1.75%

CC1C2=C(CC(C)(C)CC2=O)NC2=C1C(=O)CC(C)(C)C2
inactive: [1] -7.3% | [2] -26.1% | [3] -8.55% | [4] -9.85% | [5] -7.4% | [6] -3.4%

O=c1oc2ccccc2c(O)c1Cc1ccccc1Cc1c(O)c2ccccc2oc1=O
inactive: [1] 4.4% | [2] 4.65% | [3] -13.2% | [4] 10.9% | [5] -19.9% | [6] 65%

CC(=O)Oc1c(I)cc(Cc2nc(C)oc2C)cc1I
inactive: [1] -41.1% | [2] -1.15% | [3] 6.5% | [4] 1% | [5] 6.8% | [6] -4.8%

O=C1NCC1c1ccccc1 (stereo unspecified)
inactive: [1] -12% | [2] -4.85% | [3] -8.65% | [4] 5.35% | [5] 19.1% | [6] 3.45%

N#CC(NNC(=O)Cc1ccccc1)c1ccc(O)cc1 (stereo unspecified)
inactive: [1] -18.1% | [2] -22.6% | [3] -37.1% | [4] -7.05% | [5] -25.6% | [6] -32.5%

CCS(=O)(=O)C(CCCl)S(=O)(=O)CC
inactive: [1] 2.45% | [2] 0.9% | [3] 16.4% | [4] 8.55% | [5] 17.4% | [6] 13.9%

O=C(Cc1nc2ccccc2o1)C(=O)Nc1ccccc1C(F)(F)F
inactive: [1] -16.5% | [2] -4.9% | [3] -2.8% | [4] 7.2% | [5] 2.75% | [6] 17.6%

CNS(=O)(=O)c1ccc(C)c(C)c1
inactive: [1] -0.5% | [2] -13.9% | [3] 4.4% | [4] -10.7% | [5] 23.1% | [6] 12.7%

Nc1ccc2ncc(Nc3ccc(F)cc3)nc2c1
inactive: [1] 37.7% | [2] -22.6% | [3] 25.1% | [4] 23.4% | [5] 17.8% | [6] 15.6%

N#CC1=C(NC(N)=O)CCCC1
inactive: [1] -0.7% | [2] 36.7% | [3] 10.7% | [4] 35.3% | [5] 10.1% | [6] 5.45%

Cc1ccccc1NC(=O)C(=O)CC(=O)c1sc(-n2nc(-c3ccccc3)cc2-c2ccccc2)nc1C
inactive: [1] 12.3% | [2] -4.3% | [3] 5.45% | [4] 16.4% | [5] 2.05% | [6] -17.8%
